# Source: PubChem BioAssay
# This is a sample that favours compounds with a hit; in the whole collection about 19% have one here.
# DT40 TDP1 no CPT = qHTS for Inhibitors of human tyrosyl-DNA phosphodiesterase 1 (TDP1): qHTS in cells in absence of CPT. Potency, µM (doses to about 46.2 µM), for inactives: top-dose activity change, negative = growth inhibition, most hits filed as inhibitors. DT40 Tdp1-/- hTDP1 cells, no CPT, ATP luminescence, 48 h. AID 686978, 2013. 15% of 420,000 active; further: potency means the concentration at half of the fitted maximal effect; nearly all actives have a fitted effect of over 55% in size
#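 Cells were dispensed at 400 per well, compounds added by pin tool, plates incubated ≥48 hr at 37 °C, then CellTiter-Glo added for 30 min at room temperature before luminescence reading. Line: DT40 Tdp1-/- complemented with hTDP1; camptothecin omitted.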
# HT1080NT lethal = kills 2HG-producing HT-1080-NT fibrosarcoma cells; HT-1080-NT fibrosarcoma viability, CellTiter-Glo ATP luminescence, 48 h; Potency, µM (series often up to 46.1 µM), inactives show at the highest dose activity, negative = less viability, hits mostly cytotoxic; 1.6% of 360,000 active;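 further: NT is the 2HG producing partner of a matched IDH1 knockdown line; potency means the concentration at half of the fitted maximal effect; 0% = DMSO-treated cells and -100% = media-only wells without cells; nearly all actives have a fitted effect of over 55% in size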
#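 HT-1080-NT; 750 cells/well; 5% FBS RPMI; 48 h compound, 37 degrees C; CellTiter-Glo luminescence; curve fitting and curve-class assignment.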
# TDP1 cell CPT = DT40-hTDP1 cell growth loss with CPT | chicken DT40 Tdp1-/-;hTDP1 cells + 20 nM CPT, ATP luminescence, 48 h | Potency, µM (highest dose often 46.2 µM), without a hit: top-dose activity change, negative = growth inhibition, most hits filed as inhibitors | 12% of 420,000 active | AID 686979; further: potency means the concentration at half of the fitted maximal effect; nearly all actives have a fitted effect of over 55% in size
#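 Chicken DT40 Tdp1-/- cells stably complemented with human TDP1 were seeded at 400 cells/well in medium containing 20 nM camptothecin, exposed to pin-transferred compounds, and grown at 37 °C for at least 48 hr. Viability was read as ATP luminescence.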
# IL-1B inflam inh = inhibitors of inflammasome signaling (IL-1 beta secretion) | activity change, % at 57.5 µM | 4.7% of 360,000 active | THP-1 LPS/ATP IL-1B secretion, AlphaLISA, 16 h; stronger effect = lower value; in the data active means activity change below about -50%; inconclusive means mostly about -30% to -49%
#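 THP-1 cells pretreated 1 hr with compounds (up to 57.5 uM final), then stimulated with LPS (250 ng/mL final) plus ATP (1.25 mM final); secreted IL-1B measured by AlphaLISA after 16 hr, decreased signal indicating inhibition.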
# HT1080 IDH1KD tx = HT-1080 IDH1 knockdown cell toxicity (counter line); HT-1080 IDH1 knockdown viability, ATP luminescence, 48 h; 2% of 360,000 active; Potency, µM (titrated, usually from 46.1 µM), for the others: top-dose activity, negative = toxicity, most hits filed as cytotoxic; AID 686971;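 further: potency means the concentration at half of the fitted maximal effect; 0% = DMSO wells and -100% = cell-free medium wells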
#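 Using the IDH1-knockdown HT-1080 line run in the same batch and compound series as the NT line, viability after 48 h at 37 °C was determined by CellTiter-Glo luminescence and expressed as % activity.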
# Numbers without * were called inactive; ? = inconclusive; / = no result given; [ ] = another dose, or the depositor's remark. Unless noted, the call rests on the fitted dose curve; in most records, active means well fitted curve in the direction sought with a large enough effect; inconclusive means small, poorly fitted or top-dose-only effect, or another doubt; inactive means no such curve, though single readings can be large; an effect the other way counts as inactive or inconclusive. Unless noted, on the % scale 0 is the no-effect control and ±100 the full control effect.
SMILES,DT40 TDP1 no CPT,HT1080NT lethal,TDP1 cell CPT,IL-1B inflam inh,HT1080 IDH1KD tx
C=CCNC(=O)C1CCC(=O)N1S(=O)(=O)c1ccc(C)cc1 (stereo not given),0%,1%,-2%,-2,18%
Cc1nnc(SCCn2c(N3CCN(Cc4ccccc4)CC3)nc3c2c(=O)[nH]c(=O)n3C)s1,-20%,-4%,-4%,15,2%
COC(=O)c1ccc(Cn2c(SCC(=O)NCc3ccccc3)nc3ccccc32)cc1,23µM*,/,21µM*,/,/
C/C(=N\NC(=O)c1c(Br)c(C)nn1C)c1cccc(NC(=O)C2CCC2)c1,?,15%,-30%,-25,9%
CC(C)OCCCNC(=O)CCCN1C(=O)CCn2nc(-c3cccn3C)cc21,-9%,/,-13%,/,/
COc1ccc2nc(C(F)(F)Cl)c(C#N)c(N)c2c1,?,-10%,?,-72*,-18%
Cc1ccccc1C(=O)NCc1ccc2c(c1)CCN2C(=O)c1ccccc1,10µM*,/,13µM*,/,/
NS(=O)(=O)c1ccc(CCNC(=O)COC(=O)/C=C/c2ccc(Cl)cc2)cc1,?,0%,?,15,7%
COCC(C)NC(=O)CSc1nc(-c2ccccc2)c(-c2ccccc2)o1 (stereo not given),8.2µM*,0%,12µM*,4,-4%
CCCN1CCN(C(=O)Nc2cccc(C(F)(F)F)c2)CC1,-14%,0%,-24%,-9,6%
O=C(Cn1nc(Cl)nc1Cl)c1ccccc1,15µM*,-19%,?,-10,-6%
COc1ccc(-c2cc(C(=O)NN3CCOCC3)c3ccccc3n2)cc1OC,?,1%,?,-21,-1%
Cc1ccc(S(=O)(=O)N2c3cc(C)ccc3OCC2C(C)(C)C)cc1 (stereo not given),?,?,?,6,?
CN1C(=O)c2ccccc2Sc2ccc(NC(=O)NCc3ccccc3Br)cc21,21µM*,/,16µM*,/,/
CN(C)c1ccc(C(c2ccc(N(C)C)cc2)c2ccc([N+](=O)[O-])cc2)cc1,?,-5%,?,-50*,10%
Cc1sc2ccccc2[n+]1Cc1ccccc1,1.1µM*,/,0.79µM*,/,/
CC(C)C[C@H]1CNC(=S)N1C[C@H]1CCCN1C[C@H](Cc1ccc(O)cc1)N1C[C@H](CC(C)C)N(CC2CCCCCC2)C1=S,21µM*,?,16µM*,?,?
COC(=O)c1ccc(NC(=O)c2cc(S(=O)(=O)N3CCc4ccccc43)cn2C)cc1,-9%,/,-17%,/,/
CCC[C@H](CN[C@@H](CNC)[C@H](C)CC)NCCc1cc(C(F)(F)F)cc(C(F)(F)F)c1,3.3µM*,?,12µM*,-100*,?
O=C(O)Cn1c(=O)c2c3c(sc2n(Cc2ccc(Cl)cc2Cl)c1=O)CCCC3,-24%,-25%,-21%,0,3%
COc1cc(-c2noc(C)c2-c2ccc(N(C)C)nc2)cc(OC)c1OC,0.037µM*,0.0058µM*,0.13µM*,81,0.18µM*
Cc1ccc(NC(=O)Nc2ccccc2C(N)=O)cc1,?,-1%,?,0,21%
c1cncc(-c2nc(N3CCOCC3)c3ccccc3n2)c1,35µM*,?,?,?,-26%
O=C(CN(C(=O)Cn1nnc(-c2ccc(F)cc2)n1)c1cccc(F)c1)NC1CCCC1,-27%,-14%,-27%,-14,0%
COc1cc(-c2noc(C)c2-c2ccc3[nH]ccc3c2)cc(OC)c1OC,1.8µM*,1µM*,1.5µM*,57,0.037µM*
SMILES,DT40 TDP1 no CPT,HT1080NT lethal,TDP1 cell CPT,IL-1B inflam inh,HT1080 IDH1KD tx
O=C(OCC(=O)C12CC3CC(CC(C3)C1)C2)c1ccc(O)cc1O,?,13µM*,?,?,18µM*
C=CC(C)Sc1nc2c(c(=O)n(C)c(=O)n2C)n1Cc1ccccc1Cl (stereo not given),?,5%,?,24,11%
CC(C)Cn1c(N)c(C(=O)COC(=O)c2cccc(Cl)c2)c(=O)n(C)c1=O,?,-19%,0%,40,-25%
Cc1ccc(C(=O)COC(=O)c2ccccc2N2C(=O)C3C4CCC(C4)C3C2=O)cc1C (stereo not given),?,6%,?,6,1%
Cc1cc(N2CCN(c3ccc(C(F)(F)F)cc3[N+](=O)[O-])CC2)c2ccccc2n1,21µM*,?,?,-28,?
CCCOc1ccccc1OCC(=O)Nc1ccc(S(=O)(=O)N2CCCC2)cc1,16µM*,-9%,?,1,1%
Cc1ccc(Nc2cc(C)nc3nc(Cc4ccc(Cl)cc4)nn23)cc1,15µM*,/,18µM*,/,/
Cc1ccc(Cl)cc1NC(=O)Cn1cc2c(n1)CCCCC2,-24%,/,-29%,/,/
CC(Nc1nc(-c2ccc3c(c2)NC(=O)CO3)cs1)c1ccccc1 (stereo not given),26µM*,?,18µM*,?,?
CCc1nc(SCC(=O)Nc2ccc3c(c2)OCCO3)c2oc3ccccc3c2n1,26µM*,2%,?,4,0%
CCc1nc2c(OCc3ccc(C(F)(F)F)cc3)cccn2c1N(C)C(=O)c1ccc(OC)cc1,13µM*,?,10µM*,-81*,?
Cn1c(=O)[nH]c(=O)c2c1nc(NCCO)n2CC(O)COc1ccccc1 (stereo not given),-20%,/,-12%,/,/
O=C(/C=C/c1ccccc1[N+](=O)[O-])N1CCN(c2ccccc2F)CC1,1%,5%,?,-6,8%
COC(=O)c1cc(CSc2nnc(NC3CCCCC3)s2)oc1C,?,-4%,?,0,18µM*
CCc1ccccc1N1CC(C(=O)Nc2cc(S(=O)(=O)N3CCCC3)ccc2Cl)CC1=O (stereo not given),15µM*,0%,?,15,16%
